Screens as filed in PubChem BioAssay.
Hits are enriched below; roughly 3.1% of the tested compounds scored in any of these assays.
KCC2 mod: modulates chloride dependent transport by human KCC2. KCC2 cells, thallium flux FluoZin-2 fluorescence. B-score of Tl+ flux slope (higher = more flux/activation; lower = inhibition) at 10 µM. 190,000 tested, 2.2% active. AID 1456;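 active = thallium flux slope and its plate-corrected score both differing from the plate sample mean at a set confidence after two filtering rounds, in either direction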;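 also: slope of fluorescence scaled to starting intensity during 10 to 20 s after thallium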
PGE2 EP2 inh: blocks the human prostaglandin E2 receptor EP2; C6 glioma cells expressing human EP2, cAMP TR-FRET; cells stimulated with saturating PGE2; inhibition, % at 25 µM; 260,000 tested, 0.52% active; P43116;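 active = percent inhibition above 40 after rounding to a whole number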;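 also: rat C6 glioma host cells with rolipram phosphodiesterase inhibitor present; the protocol text gives 20 µM as final concentration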
Target sequence (P43116 whole entry, looked up): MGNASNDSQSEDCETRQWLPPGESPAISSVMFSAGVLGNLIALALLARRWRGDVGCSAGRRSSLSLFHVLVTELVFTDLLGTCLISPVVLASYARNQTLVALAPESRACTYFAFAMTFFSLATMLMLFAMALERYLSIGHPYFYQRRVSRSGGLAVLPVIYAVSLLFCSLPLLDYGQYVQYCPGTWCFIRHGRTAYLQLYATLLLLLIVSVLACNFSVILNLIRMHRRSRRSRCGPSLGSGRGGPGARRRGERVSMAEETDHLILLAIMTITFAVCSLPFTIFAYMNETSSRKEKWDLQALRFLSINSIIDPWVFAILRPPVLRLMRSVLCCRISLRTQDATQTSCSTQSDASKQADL
S1P3 antag: S1P3 (human) receptor antagonism. AID 485. inhibition, % at 4.98 µM. CHO S1P3 NFAT-BLA reporter, FRET fluorescence, antagonist mode. 170,000 tested, 0.27% active. Q99500;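 active = inhibition above the plate cutoff, the mean inhibition of test wells on that plate plus 3 SD, cut at about 28% in these data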;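 also: cells challenged with S1P at its EC80 of 0.8 µM; blue over green emission ratio from cleaved BLA substrate after 4 h stimulation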
Target sequence (Q99500 whole entry, looked up): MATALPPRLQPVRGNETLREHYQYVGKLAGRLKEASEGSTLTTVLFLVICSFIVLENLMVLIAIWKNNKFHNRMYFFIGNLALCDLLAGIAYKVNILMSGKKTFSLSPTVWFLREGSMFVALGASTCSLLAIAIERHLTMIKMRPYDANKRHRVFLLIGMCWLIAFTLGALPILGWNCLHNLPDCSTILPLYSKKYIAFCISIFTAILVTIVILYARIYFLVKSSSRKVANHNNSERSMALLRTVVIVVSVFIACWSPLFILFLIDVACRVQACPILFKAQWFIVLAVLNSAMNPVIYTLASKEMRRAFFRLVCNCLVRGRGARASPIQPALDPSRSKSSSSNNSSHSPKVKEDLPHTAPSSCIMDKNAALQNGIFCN
EP2 mod: modulates human prostaglandin E2 receptor EP2 signaling. EP2-expressing cells, cAMP HTRF FRET, PGE2 co-stimulation. induction, % at 25 µM. 260,000 tested, 0.83% active;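 active = compounds whose cAMP rise, as percent of the full-agonist control response, exceeds 60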;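 also: rat C6 glioma line stably carrying human EP2 under a CMV promoter; the protocol text gives 20 µM as final concentration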
Of the large screens only hits and unclear results are named; the others gave an inactive call.

COC(=O)c1ccc(NC(=S)NC(=O)c2cc(-c3ccccc3)nc3ccccc23)cc1	KCC2 mod 6 (no result: PGE2 EP2 inh, S1P3 antag)
C[C@@]12CC[C@H]3c4ccc(O)cc4CC[C@@H]3[C@H]1CC[C@H]2OC(=O)CCc1ccccc1	PGE2 EP2 inh 42 (no result: KCC2 mod, S1P3 antag)
CC(=O)NC(=S)c1c(N)n(Cc2ccccc2)c(=O)n(C)c1=O	KCC2 mod 3.9 (no result: S1P3 antag)
COc1cc(CN2C[C@@H]3CCCN3C[C@@H]2Cc2ccccc2)ccc1OCC(N)=O	none (no result: KCC2 mod, S1P3 antag)
CC(=O)C1=C(C)Nc2ncnn2C1c1ccc(Cl)cc1 (configuration not stated)	S1P3 antag 81
COc1cccc(C(=O)N2CCN(C(=O)c3cccc(OC)c3OC)CC2)c1	none (no result: KCC2 mod, S1P3 antag)
Oc1ccc(/C=N/NC(=S)Nc2cccnc2)cc1O	none
N#Cc1nc(-c2ccc(OCc3ccccc3)cc2)oc1NCCCn1ccnc1	PGE2 EP2 inh 40 (no result: KCC2 mod)
CC1CCCC(C)N1C(=O)Cn1c(SCC(=O)N2CCOCC2)nc2ccccc21 (configuration not stated)	none (no result: KCC2 mod, S1P3 antag)
O=c1[nH]n(-c2cccc3cccnc23)c(=O)c2ccccc12	none
Cc1cc(C)cc(NC(=O)C(=O)NCCN2CCOCC2)c1	none (no result: KCC2 mod, S1P3 antag)
CC(NC(=O)c1ccc(F)cc1)c1ccccc1 (configuration not stated)	none (no result: S1P3 antag)
O=C(NNC(=O)c1cccs1)c1cccc(I)c1	none (no result: KCC2 mod, S1P3 antag)
O=C1NCCCc2c1oc1ccc(O)cc21	none
Cc1cc(C)c2c(N)c(C(=O)NC3CCCC3)sc2n1	none (no result: KCC2 mod)
Cc1c(-c2nc(-c3ccc(C(C)(C)C)cc3)no2)n(C)oc1=O	EP2 mod 72
COc1ccc(NC(=O)CSc2nc(N)c(C(=O)Nc3ccc(N(C)C)cc3)s2)cc1	none (no result: KCC2 mod, S1P3 antag)
Fc1ccc(/C=N/NC(=S)Nc2ccc(Cl)cc2)cc1F	KCC2 mod 8.6
Nc1nc(N)c(-c2cccc(C(F)(F)F)c2)c(Cc2cccc(C(F)(F)F)c2)n1	PGE2 EP2 inh 62 (no result: KCC2 mod, S1P3 antag)
COc1ccc(C(C#N)Nc2ccccc2OC)cc1 (configuration not stated)	none (no result: KCC2 mod, S1P3 antag)
O=C(NCc1ccco1)C(c1ccco1)N(Cc1cccs1)C(=O)Cn1nnc2ccccc21 (configuration not stated)	none (no result: S1P3 antag)
CC1=NC(=O)C(N=O)N1c1ccccc1 (configuration not stated)	PGE2 EP2 inh 51 (no result: KCC2 mod, S1P3 antag)
CCOc1ccc2c(c1)C1(SC(NC(C)=O)=NN1C(C)=O)C(=O)N2CC (configuration not stated)	none (no result: KCC2 mod, S1P3 antag)
Cc1cc(OC2CCCCC2)nc(NCc2ccccc2)n1	EP2 mod 66.0
CC(C)(C)NC(=O)C12CCC(C)(c3nc4ccccc4nc31)C2(C)C (configuration not stated)	EP2 mod 64 (no result: S1P3 antag)
O=C(NCc1cccnc1)NC1(c2ccccc2)CC1	S1P3 antag 76.6 (no result: KCC2 mod)
Cc1ccc(S(=O)(=O)Nc2ccccc2C(=O)c2ccc(C)c(C)c2)cc1	PGE2 EP2 inh 45 (no result: KCC2 mod, S1P3 antag)
CCCCSC1=N/C(=C/c2ccsc2)C(=O)N1c1ccccc1	none
CCC(=O)Nc1nc2c(Cl)c(Cl)ccc2s1	PGE2 EP2 inh 67 (no result: KCC2 mod, S1P3 antag)
COc1ccc(C(C(=O)NC2CCCC2)N(C(=O)c2ccco2)c2ccc(OC)cc2)cc1 (configuration not stated)	none (no result: KCC2 mod, S1P3 antag)
Cc1cc2c(cc3c(=O)n(CC(=O)N4CCOCC4)nc(C)n32)o1	none (no result: KCC2 mod, S1P3 antag)
Cc1cc(C)c2nc3c(c([C@H](O)[C@@H]4CCCCN4)c2c1)CC/C3=C\c1ccc(Cl)cc1	PGE2 EP2 inh 50 (no result: KCC2 mod, S1P3 antag)
CCn1ncc(CNC(=O)CCSc2nc(-c3ccc4c(c3)OCO4)cc(C(F)(F)F)n2)c1C	none (no result: KCC2 mod, S1P3 antag)
CC(Nc1ccc(Cl)cc1)c1cc(Cl)ccc1O (configuration not stated)	none (no result: S1P3 antag)
COc1ccc(CCN2C(=O)C(O)=C(C(C)=O)C2c2ccc(O)cc2)cc1OC (configuration not stated)	none (no result: KCC2 mod, S1P3 antag)
Cc1ccc(S(=O)(=O)c2c(C)cc(C)nc2Oc2cccc(C(F)(F)F)c2)cc1	EP2 mod 64 (no result: S1P3 antag)
CCCC(=O)C1=C(O)C(C(=O)OC)C(C)(C)CC1=Nc1ccccc1 (configuration not stated)	none (no result: S1P3 antag)
O=c1[nH]nc(-c2ccccc2)c2ccccc12	none
Cc1ccc(C)n1-n1c(C)nc2sc(-c3ccccc3)cc2c1=O	S1P3 antag 55
CCOC(=O)C1=NN(C(=O)Cc2ccccc2)C(O)(c2ccc(Cl)cc2)C1 (configuration not stated)	none
CN(C)[C@H]1C(=O)C(C(=O)NCN2CCCC2)=C(O)[C@@]2(O)C(=O)C3=C(O)c4c(O)cccc4[C@](C)(O)[C@H]3C[C@H]12	PGE2 EP2 inh 44 (no result: KCC2 mod, S1P3 antag)
Cc1ccc(C(=N)c2ccccc2Cc2cccc3ccccc23)c2ccccc12	PGE2 EP2 inh 40 (no result: KCC2 mod, S1P3 antag)
CN(C)CCN1C(=O)CC[C@@]2(C)C1=CC[C@H]1[C@H]2CC[C@@]2(C)[C@H]1CC[C@]2(C)O	PGE2 EP2 inh 50 (no result: KCC2 mod, S1P3 antag)
Cc1ccc(CN2CCN(Cc3ccc(C)o3)[C@@H](C)C2)o1	PGE2 EP2 inh 43 (no result: KCC2 mod, S1P3 antag)
COCCNC(=O)c1ccccc1NS(=O)(=O)c1ccc2c(c1)OCCO2	none (no result: KCC2 mod, S1P3 antag)
Cn1ccnc1C(NC(=O)Cc1ccc(S(C)(=O)=O)cc1)c1ccccc1 (configuration not stated)	none (no result: KCC2 mod, S1P3 antag)
O=C(CSc1nc2ccc(Cl)cc2[nH]1)Nc1ccccc1F	none (no result: KCC2 mod, S1P3 antag)
c1ccc(Cn2ncc3c(N4CCCCC4)ncnc32)cc1	KCC2 mod -4.08
Cc1ccc(Cl)cc1NC(C#N)c1ccccc1 (configuration not stated)	EP2 mod 62.9
COc1ccc(OC)c(C2C(C(C)=O)=C(O)C(=O)N2CCC(=O)O)c1 (configuration not stated)	S1P3 antag 104 (no result: KCC2 mod)
CC(=O)c1sc(-c2ccccc2)cc1NS(=O)(=O)c1ccc(C)cc1	KCC2 mod 30, PGE2 EP2 inh 74
CN1C(CC(=O)Nc2ccc(Cl)cc2Cl)c2ccccc2CC1(C)C (configuration not stated)	EP2 mod 61
CC(=O)Nc1ccc2c(c1)C(=Nc1ccc(C(=O)O)cc1)c1ccccc1-2	PGE2 EP2 inh 58.5 (no result: KCC2 mod, S1P3 antag)
COC(=O)c1ccc(C(=O)NC(=S)Nc2nc3c(s2)CCCC3)cc1	KCC2 mod 25
O=C(O)[C@@H](Br)[C@@H](Br)c1ccccc1[N+](=O)[O-]	PGE2 EP2 inh 41 (no result: KCC2 mod, S1P3 antag)
Cc1cc(C(F)F)n2nc(C(=O)Nc3c(C)nn(Cc4ccccc4Cl)c3C)nc2n1	none (no result: KCC2 mod, S1P3 antag)
O=C(Cn1c2ccccc2n2c(SCC(=O)c3ccccc3F)nnc12)NC1CCCCC1	none (no result: KCC2 mod, S1P3 antag)
CNc1nc(SCc2ccccc2Cl)nc2c1CCCC2	none (no result: S1P3 antag)
O=S(=O)(NCc1cccnc1)c1ccccc1	none (no result: KCC2 mod, S1P3 antag)
Cc1nnc(Sc2cc(NCCO)c([N+](=O)[O-])c3nonc23)s1	PGE2 EP2 inh 50
O=C(O)C[C@H](NC(=O)CP(=O)(O)O)C(=O)O.[NH-][C@@H]1CCCC[C@H]1[NH-].[Pt]	PGE2 EP2 inh 40 (no result: KCC2 mod, S1P3 antag)
Cc1csc(NC(=O)CSc2nnc(-c3ccccc3C)n2C)n1	none (no result: KCC2 mod, S1P3 antag)
N#CC1=C(N)NC(SCc2ccc(Br)cc2)=C(C#N)C12CCCCC2	none (no result: PGE2 EP2 inh, S1P3 antag)
CC1(C)OC[C@@H]2O[C@H](n3cnc4c(N)nc(Cl)nc43)[C@H](OS(C)(=O)=O)[C@H]2O1	PGE2 EP2 inh 56 (no result: KCC2 mod, S1P3 antag)
O=C(COC(=O)c1ccccn1)Nc1ccc(F)c(F)c1F	none (no result: KCC2 mod, S1P3 antag)
Cc1ccc(C2=C(Cl)C(=O)C(c3ccc(C)cc3)=C(Cl)C2=O)cc1	PGE2 EP2 inh 46 (no result: KCC2 mod, S1P3 antag)
CCCCOC(=O)CN1C(=O)c2ccc(C(=O)OCCCC)cc2C1=O	EP2 mod 63
CC(=O)n1c2ccccc2c2ccccc21	none (no result: S1P3 antag)
COc1ccccc1-c1ccc(NC2CCCC2)nn1	none (no result: S1P3 antag)
COc1ccc(N(CC(=O)NC2CCCC2)C(=O)c2ccc(-c3ccccc3)[nH]2)cc1OC	none (no result: KCC2 mod, S1P3 antag)
